Results as given in PubChem BioAssay (NCATS).
Results filed as inconclusive are left out. The source made the active and inactive calls. Calls come from the whole dose curve; as a rule, active = well fitted curve in the direction sought with a large enough effect; inconclusive = small, poorly fitted or top-dose-only effect, or another doubt; inactive = no such curve, though single readings can be large; an effect the other way counts as inactive or inconclusive.

Key:
[1] = system: NIH3T3; assay: qHTS assay to identify novel small-molecules to repurpose for Merkel cell carcinoma treatment (AID 1296009); settings: MCC and control cell lines, CellTiter-Glo viability, 72 h; at 44.8 µM (top of the series) unless noted; note: nearly all actives have a fitted effect of over 60% in size
Summary of the method: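 Luminescence from CellTiter-Glo, read 10 min after addition at room temperature, reported viability following a 72 hr, 37 degree celsius treatment with NPC or MIPE compounds in titration; values normalized to plate controls.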

[2] = system: C33A; assay: Primary qHTS to identify gynecologic anti-cancer compounds using libraries of approved drugs and bioactive compounds (AID 1345084); settings: Gynecologic cancer cell panel viability, ATPlite luminescence, 48 h; series mostly up to 57.5 µM; note: nearly all actives have a fitted effect of over 55% in size
Summary of the method: (§1)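 Cells, 1,000 per well, were allowed to settle for 16 h at 37 C before compound addition. Five concentrations were tested for 48 h, and viability was read by ATPlite luminescence after 15 min at room temperature.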

[3] = system: CAOV3; assay: as above; settings: Gynecologic cancer cell panel viability, ATPlite luminescence, 48 h; series mostly up to 57.5 µM
Summary of the method: as §1

[4] = system: CASKI; assay: as above; settings: Gynecologic cancer cell panel viability, ATPlite luminescence, 48 h; series mostly up to 57.5 µM
Summary of the method: as §1

[5] = system: Es-2; assay: as above; settings: Gynecologic cancer cell panel viability, ATPlite luminescence, 48 h; series mostly up to 57.5 µM
Summary of the method: as §1

[6] = system: HeLa; assay: as above; settings: Gynecologic cancer cell panel viability, ATPlite luminescence, 48 h; series mostly up to 57.5 µM
Summary of the method: as §1

[7] = system: Hek293T; assay: as above; settings: Gynecologic cancer cell panel viability, ATPlite luminescence, 48 h, control line for the selectivity index; series mostly up to 57.5 µM
Summary of the method: as §1

[8] = system: JEG-3; assay: as above; settings: Gynecologic cancer cell panel viability, ATPlite luminescence, 48 h; series mostly up to 57.5 µM
Summary of the method: as §1

[9] = system: OV90; assay: as above; settings: Gynecologic cancer cell panel viability, ATPlite luminescence, 48 h; series mostly up to 57.5 µM
Summary of the method: as §1

[10] = system: PA-1; assay: as above; settings: Gynecologic cancer cell panel viability, ATPlite luminescence, 48 h; series mostly up to 57.5 µM
Summary of the method: as §1

[11] = system: Tov-21-G; assay: as above; settings: Gynecologic cancer cell panel viability, ATPlite luminescence, 48 h; series mostly up to 57.5 µM
Summary of the method: as §1

[12] = system: Tov112D; assay: as above; settings: Gynecologic cancer cell panel viability, ATPlite luminescence, 48 h; series mostly up to 57.5 µM
Summary of the method: as §1

[13] = system: SKOV3; assay: as above; settings: Gynecologic cancer cell panel viability, ATPlite luminescence, 48 h; series mostly up to 57.5 µM
Summary of the method: as §1

Measured: Potency

Cc1cc(O[C@@H]2O[C@H](COC(=O)CC(=O)O)[C@@H](O)[C@H](O)[C@H]2O)c(C(C)C)cc1O
inactive: [1] inactive [at 17.4 µM] | [2] | [3] | [4] | [5] | [6] | [7] | [8] | [9] | [10] | [11] | [12]

COc1cc(O)c2c(c1Cl)CC(C)OC2=O (centres undefined)
not listed: [13]
inactive: all other assays above

COc1ccc(OC)c(C2C(C#N)=C(N)Oc3n[nH]c(-c4ccc5ccccc5c4)c32)c1 (centres undefined)
not listed: [13]
inactive: all other assays above

COc1cc(C[C@@]2(O)CO[C@@H](c3ccc(O[C@@H]4O[C@H](CO)[C@@H](O)[C@H](O)[C@H]4O)c(OC)c3)[C@H]2CO)ccc1O
inactive: [1] inactive [at 17.4 µM] | [2] | [3] | [4] | [5] | [6] | [7] | [8] | [9] | [10] | [11] | [12]

Cc1ccc2[nH]c(=O)c(C3=NN(C(=O)CCC(=O)O)C(c4ccc(Br)cc4)C3)c(-c3ccccc3)c2c1 (centres undefined)
not listed: [13]
inactive: all other assays above

Cc1c(Cc2ccc3ccccc3n2)c2cc(F)ccc2n1CC(=O)O
not listed: [13]
inactive: all other assays above

C[C@@H]1C[C@H]2OC(=O)[C@@]3(C)CCC[C@](C)(C23)[C@@]1(O)CCC1=CC(=O)OC1O (some centres undefined)
not listed: [13]
inactive: all other assays above

CC(=O)OC1(C)CC(O)C2(O)C=COC(OC3OC(CO)C(O)C(O)C3O)C12 (centres undefined)
inactive: [1] inactive [at 17.4 µM] | [2] | [3] | [4] | [5] | [6] | [7] | [8] | [9] | [10] | [11] | [12]

CC(=O)OC12CC(C)C(O)C1/C=C(/COC1OC(CO)C(O)C(O)C1O)CCC1C(/C=C(\C)C2=O)C1(C)C (centres undefined)
inactive: [1] inactive [at 17.4 µM] | [2] | [3] | [4] | [5] | [6] | [7] | [8] | [9] | [10] | [11] | [12]

C=C1C(O)C(OC(=O)c2ccccc2)C2C(C)(C(=O)O)CCCC2(C)C1CC/C(C)=C\CO (centres undefined)
inactive: [1] inactive [at 17.4 µM] | [2] | [3] | [4] | [5] | [6] | [7] | [8] | [9] | [10] | [11] | [12]

H-DPPDPDRFYGMM-NH2
inactive: [1] inactive [at 17.4 µM] | [2] | [3] | [4] | [5] | [6] | [7] | [8] | [9] | [10] | [11] | [12]

CC(=O)OCC1=CCC2C(C)(C)CCCC2(C)C12CCC(C)(CC(=O)O)O2 (centres undefined)
not listed: [8]
inactive: all other assays above

O=C(O)c1ccnc2cc(C(OCC3CCC(F)(F)CC3)c3ccccc3Cl)[nH]c12 (centres undefined)
not listed: [6]
inactive: all other assays above

C=C1C(OC(C)=O)CCC2(C)CCC(C(C)(C)O)CC12 (centres undefined)
not listed: [9]
inactive: all other assays above

COc1ccc([C@H]2OC[C@H]3[C@@H]2CO[C@@H]3c2ccc(O[C@@H]3O[C@H](CO)C(O)[C@H](O)[C@H]3O)c(OC)c2)cc1OC (some centres undefined)
inactive: [1] inactive [at 17.4 µM] | [2] | [3] | [4] | [5] | [6] | [7] | [9] | [10] | [11] | [12]
